Test results as given in the supplement of paper PMC11172423.

What follows are molecules tested on Falciformispora senegalensis CBS197.79 (assay: growth relative to untreated control; higher = less inhibition, active = 20 or less). Conditions: 25 µM.
Method in brief: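 Viability readout used either MTS (2 h, 490 nm) or resazurin (600 nm). Before this, hyphal fragments of M. mycetomatis MM55 or F. senegalensis CBS197.79 in colourless RPMI 1640 with L-glutamine and MOPS (68–72% transmission at 660 nm) had been exposed in 96-well plates to compound at 100 or 25 µM for 7 days at 37 °C. Growth denotes metabolic activity relative to the untreated growth control, with a medium-plus-dye blank subtracted from both.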

Compound	growth
N#C/C(C(=O)c1ccccc1Cl)=C1\NC(c2ccccc2)=CS1	90.5% (inactive)
CC(C)Nc1ncc2nc(Nc3cc(C(F)(F)F)cc(C(F)(F)F)c3)n(C3CCNCC3)c2n1	104% (inactive)
CC(CN1c2ccccc2Sc2ccccc21)N(C)C (stereo unspecified)	102% (inactive)
CC1(C)CCC(CO)(NC(=O)c2cc3c(F)cc(F)cc3[nH]2)CC1	93.1% (inactive)
CCOc1ccc(-c2nc(NC(=O)Cc3cccc(OC)c3)sc2C)cc1	93.7% (inactive)
O=c1[nH]c2ccccc2n1CCCN1CCN(C(c2ccccc2)c2ccccc2)CC1	103% (inactive)
Clc1cccc2cnsc12	96.1% (inactive)
CN1CCC(N2CCC(NC(=O)c3cc4c(F)cccc4s3)CC2)CC1	91.4% (inactive)
CCOc1ccc(Cc2nccc3cc(OCC)c(OCC)cc23)cc1OCC	108% (inactive)
Cc1nc2ccccc2n1Cc1ccc(Cl)cc1	106% (inactive)
CNC(=O)c1cc(Oc2ccc(NC(=O)Nc3ccc(Cl)c(C(F)(F)F)c3)cc2)ccn1	103% (inactive)
CC(C)(C)Cn1c(N)nc2ccc(-c3[nH]c(C(C)(C)C)nc3-c3ccc(F)cc3)nc21	100% (inactive)
COc1ccc(Cl)cc1-c1nc(C(=O)NCCN2CCCCC2)c(C(C)C)s1	94.5% (inactive)
O=C(c1ccc(Nc2nccc(-c3cc(Cl)cc(C(F)(F)F)c3)n2)cc1)N1CC2(COC2)C1	96% (inactive)
CC(C)Nc1cccnc1N1CCN(C(=O)c2cc3cc(NS(C)(=O)=O)ccc3[nH]2)CC1	101% (inactive)
Cn1c(O)nnc1Cn1ccc(C(F)(F)F)c(Oc2cc(Cl)cc(C#N)c2)c1=O	106% (inactive)
O=C(Nc1ncccc1O)c1ccc(S(=O)(=O)NCCc2cccs2)cc1	88.7% (inactive)
CCCCN(CCCC)CCC(O)c1cc2c(Cl)cc(Cl)cc2c2cc(C(F)(F)F)ccc12 (stereo unspecified)	98.2% (inactive)

Compound	growth
O=C(Nc1ncc([N+](=O)[O-])s1)c1ccccc1O	95.8% (inactive)
C[C@]1(c2nc3c(C(N)=O)cccc3[nH]2)CCCN1	95.9% (inactive)
CC(C)N1CCN(c2ccc(OC[C@H]3CO[C@](Cn4cncn4)(c4ccc(Cl)cc4Cl)O3)cc2)CC1	20.1% (inactive)
CN[C@@H]1[C@H](O)[C@H](NC)[C@H]2O[C@@]3(O)C(=O)C[C@@H](C)O[C@H]3O[C@@H]2[C@H]1O	105% (inactive)
O=C1NCCN1CCN1CCC(c2cn(-c3ccc(F)cc3)c3ccc(Cl)cc23)CC1	7.42% (active)
Cc1nn(-c2cccc(Cl)c2)c2c1C(C(=O)c1ccc3c(c1)OCO3)CC(=O)N2 (stereo unspecified)	87.3% (inactive)
CCn1cnc2c(N3CCCC(c4ccncc4)C3)ncnc21 (stereo unspecified)	99.7% (inactive)
FC(F)(F)c1ccnc(Nc2cn3cc(-c4ccc(N5CCOCC5)nc4)ccc3n2)n1	91.1% (inactive)
Cn1cc(CN2CCc3c(c(C(=O)NCc4nccs4)nn3Cc3ccccc3)C2)c2ccccc21	89.7% (inactive)
Cc1cc(C(=O)N2CCOc3c(cc(-c4csc5ccccc45)cc3OCCc3ccccn3)C2)n(C)n1	90.1% (inactive)
CN(C)CCCN1c2ccccc2Sc2ccc(Cl)cc21	22.7% (inactive)
O=C(Nc1cccc(Cl)c1)c1ccnc(N2CCC(N3CCCC3)CC2)c1	95.5% (inactive)
c1ccc(Nc2cc(Nc3cc(-c4ccccc4)[nH]n3)nc3ccnn23)cc1	67.4% (inactive)
CCN1CCN(Cc2ccc(-c3cc4c(N[C@H](C)c5ccccc5)[nH]cnc-4n3)cc2)CC1	78.1% (inactive)
CC(C)C[C@H](NC(=O)[C@H](Cc1ccccc1)NC(=O)c1cnccn1)B(O)O	103% (inactive)
Cc1nn(C)c(Oc2ccccc2)c1C=NOCc1ccc(C(=O)OC(C)(C)C)cc1	95% (inactive)
CN(C)CCCN1C(=O)c2[nH]nc(-c3ccc(Cl)cc3O)c2C1c1ccc(Cl)cc1 (stereo unspecified)	83.3% (inactive)
CC(=O)Nc1ccc(NC(=O)c2cc(-c3ccc(C)cc3O)n[nH]2)cc1	81.7% (inactive)
